Data taken from the supplement of paper PMC9950053.
Structures can show the parent of a compound that is named as a salt.

Each compound was assayed on Danio rerio larvae (5 dpf) (assay: excitability (activity period 17 minus period 16, 1-s interval sound) minus DMSO control (percentage points); higher = more acoustic excitability than DMSO larvae). Settings: 10 µM; exposure time: 3 h pre-incubation + 3 h imaging.
Experimental: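 Wild-type 5 dpf zebrafish larvae (n=48 per drug, 96-well plates, 28.5 °C) were exposed to Tocris FDA-approved library compounds at 10 µM (0.1% DMSO) for 3 h before and 3 h during imaging. Images were taken every 6 s during visual and acoustic stimuli, and larvae were tracked with Z-LaP Tracker. Each measure is the treated-group mean minus the DMSO control mean (n=844), in percentage points. This mapping covers compounds with 5-character plate codes.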
Work on CC(C)(C(=O)O)c1ccc(C(O)CCCN2CCC(C(O)(c3ccccc3)c3ccccc3)CC2)cc1 (configuration not stated) [Fexofenadine hydrochloride] yielded an excitability of -5.03.
N#Cc1ccc2[nH]cc(CCCCN3CCN(c4ccc5oc(C(N)=O)cc5c4)CC3)c2c1 [Vilazodone hydrochloride] was tested, and the excitability was 17.
O=C1CCc2ccc(OCCCCN3CCN(c4cccc(Cl)c4Cl)CC3)cc2N1 [Aripiprazole] gave an excitability of 16.5.
NS(=O)(=O)c1cc2c(cc1Cl)NC(C1CC3C=CC1C3)NS2(=O)=O (configuration not stated) [Cyclothiazide] was tested, and the excitability was 0.365.
CNCc1ccc(-c2[nH]c3cc(F)cc4c3c2CCNC4=O)cc1 [Rucaparib camsylate] gave an excitability of 13.1.
In the case of OC(c1cc(C(F)(F)F)nc2c(C(F)(F)F)cccc12)C1CCCCN1 (configuration not stated) [Mefloquine hydrochloride], the excitability is reported as 13.3.
For CCCc1nn(C)c2c(=O)[nH]c(-c3cc(S(=O)(=O)N4CCN(C)CC4)ccc3OCC)nc12 [Sildenafil citrate], the excitability was 4.28.
Compound CC(=O)Oc1cc2c(s1)CCN(C(C(=O)C1CC1)c1ccccc1F)C2 (configuration not stated) [Prasugrel] has an excitability of 5.89.
N#C[C@@H]1C[C@@H]2C[C@@H]2N1C(=O)[C@@H](N)C12CC3CC(CC(O)(C3)C1)C2 [Saxagliptin hydrochloride] was tested, and the excitability was 2.14.
In the case of C#CCN[C@@H]1CCc2ccccc21 [Rasagiline mesylate], the excitability is reported as -0.121.
OCc1cc(C(O)CNCCCCCCOCCCCc2ccccc2)ccc1O (configuration not stated) [Salmeterol xinafoate] was tested, and the excitability was 13.1.
CC[C@H]1OC(=O)[C@H](C)[C@@H](O[C@H]2C[C@@](C)(OC)[C@@H](O)[C@H](C)O2)[C@H](C)[C@@H](O[C@@H]2O[C@H](C)C[C@H](N(C)C)[C@H]2O)[C@](C)(O)C[C@@H](C)CN(C)[C@H](C)[C@@H](O)[C@]1(C)O [Azithromycin] showed an excitability of 15.8.
CC(C)COCC(CN(Cc1ccccc1)c1ccccc1)N1CCCC1 (configuration not stated) [Bepridil hydrochloride] showed an excitability of 14.7.
Compound COc1ccccc1Oc1c(NS(=O)(=O)c2ccc(C(C)(C)C)cc2)nc(-c2ncccn2)nc1OCCO [Bosentan] has an excitability of -2.37.
With COc1cc([C@@H]2c3cc4c(cc3[C@@H](O[C@@H]3O[C@@H]5CO[C@@H](C)O[C@H]5[C@H](O)[C@H]3O)[C@H]3COC(=O)[C@H]23)OCO4)cc(OC)c1O [Etoposide] the excitability was 9.95.
CNC(=O)c1cc(Oc2ccc(NC(=O)Nc3ccc(Cl)c(C(F)(F)F)c3)cc2)ccn1 [Sorafenib] gave an excitability of 13.1.
COc1cc(N)c(Cl)cc1C(=O)NC1CCN(CCCOc2ccc(F)cc2)CC1OC (configuration not stated) [Cisapride] showed an excitability of 18.5.
For Cc1cc2c(s1)Nc1ccccc1N=C2N1CCN(C)CC1 [Olanzapine], the excitability was 2.72.
Work on C[C@@H]1C[C@H]2[C@@H]3CCC4=CC(=O)C=C[C@]4(C)[C@@]3(F)[C@@H](O)C[C@]2(C)[C@@]1(O)C(=O)CO [Dexamethasone] yielded an excitability of -4.14.
CC(=O)Nc1ccc(O)cc1 [Acetaminophen] gave an excitability of -1.73.
Work on CNS(=O)(=O)Cc1ccc2[nH]cc(CCN(C)C)c2c1 [Sumatriptan succinate] yielded an excitability of -4.97.
CC(C)OC(=O)C(C)(C)Oc1ccc(C(=O)c2ccc(Cl)cc2)cc1 [Fenofibrate] was tested, and the excitability was 4.72.
Compound C[C@H]1O[C@H](O[C@H]2[C@H](O)[C@@H](O)[C@@H](O[C@H]3[C@H](O)[C@@H](O)C(O)O[C@@H]3CO)O[C@@H]2CO)[C@H](O)[C@@H](O)[C@@H]1N[C@H]1C=C(CO)[C@@H](O)[C@H](O)[C@H]1O (some centres not stated) [Acarbose] has an excitability of -4.36.
COc1cc2nccc(Oc3ccc(NC(=O)C4(C(=O)Nc5ccc(F)cc5)CC4)cc3)c2cc1OC was tested, and the excitability was 16.9.
With O=c1n(CCCN2CCN(c3cccc(Cl)c3)CC2)nc2ccccn12 [Trazodone hydrochloride] the excitability was 20.3.
In the case of CN(C)CCc1c[nH]c2ccc(C[C@H]3COC(=O)N3)cc12 [Zolmitriptan], the excitability is reported as 4.24.
Compound CCCC1O[C@@H]2C[C@H]3[C@@H]4CCC5=CC(=O)C=C[C@]5(C)[C@H]4[C@@H](O)C[C@]3(C)[C@]2(C(=O)CO)O1 (some centres not stated) [Budesonide] has an excitability of 1.14.
With COc1ccccc1OCC(O)CN1CCN(CC(=O)Nc2c(C)cccc2C)CC1 (configuration not stated) [Ranolazine dihydrochloride] the excitability was 4.28.
For COCCc1ccc(OCC(O)CNC(C)C)cc1 (configuration not stated) [Metoprolol tartrate], the excitability was -6.24.
With NC(=O)OCC(COC(N)=O)c1ccccc1 [Felbamate] the excitability was -3.94.
CCc1nc(N)nc(N)c1-c1ccc(Cl)cc1 [Pyrimethamine] was tested, and the excitability was 6.57.
With OCCN1C[C@H](O)[C@@H](O)[C@H](O)[C@H]1CO [Miglitol] the excitability was 4.04.
Compound Clc1ccc2nsnc2c1NC1=NCCN1 [Tizanidine hydrochloride] has an excitability of 6.39.
O=C(O)C[C@H](O)C[C@H](O)/C=C/c1c(C2CC2)nc2ccccc2c1-c1ccc(F)cc1 [Pitavastatin calcium] was tested, and the excitability was -1.16.
With CN(C)C(=N)NC(=N)N [Metformin hydrochloride] the excitability was 6.55.
CN[C@H]1CC[C@@H](c2ccc(Cl)c(Cl)c2)c2ccccc21 [Sertraline hydrochloride] was tested, and the excitability was 10.4.
In the case of CCCCCCCN(CC)CCCC(O)c1ccc(NS(C)(=O)=O)cc1 (configuration not stated) [Ibutilide hemifumarate], the excitability is reported as 13.3.
